PubChem BioAssay (EPA / NIEHS)
The source made the active and inactive calls. The calls were made as follows: active = hit-call score of the fitted dose curve at least 0.9, where 1 is the maximum; inactive = score below 0.9.

What was measured:
[1] = CCTE_Harrill_HTTr_Viability_MCF7: CCTE's 6-hour Cell Viability Assessment for the High-Throughput Transcriptomics (HTTr) Platform, in MCF-7 cells cultured in DMEM + 10% fetal bovine serum, Harrill Lab (AID 2284010)
Procedure, shortened: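 Cells were dosed with chemicals in an eight-point dilution series, imaged 6 hours later for propidium iodide uptake, and the endpoint was analyzed by bidirectional fitting against DMSO as negative control.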

[2] = CCTE_Harrill_HTTr_Apoptosis_MCF7: CCTE's 6-hour Apoptosis Assessment for the High-Throughput Transcriptomics (HTTr) Platform, in MCF-7 cells cultured in DMEM + 10% fetal bovine serum, Harrill Lab (AID 2284011)
Procedure, shortened: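 Read-out: CellEvent Caspase 3/7 Green signal by high content imaging, gain-of-signal indicating apoptosis. MCF-7 cells, DMEM + 10% FBS, eight-point dilution series, 6 h exposure. Curves fitted bidirectionally relative to DMSO negative control.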

[3] = CCTE_Shafer_MEA_acute_firing_rate_mean: CCTE's Neural Acute Assay for Mean Firing Rate, Shafer Lab (AID 2284009);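 also: analyzed for loss of signal so actives lower firing rate relative to DMSO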
Procedure, shortened: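 Percent change in well-mean firing rate was derived from extracellular spikes detected at 8x rms noise (300-5000 Hz band-pass) before and after a 40-min compound exposure. Cultures were primary rat cortical neurons, tested at 0.03-40 uM.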

[4] = CCTE_Shafer_MEA_acute_burst_number: CCTE's Neural Acute Assay for Single-Electrode Bursts, Shafer Lab (AID 2284013)
Procedure, shortened: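 Spontaneous network activity of primary rat cortical neurons was recorded extracellularly on microelectrode arrays at 37 C, with 40-min periods before and during exposure to 0.03-40 uM compound on DIV 13 or 15.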

[5] = CCTE_Shafer_MEA_acute_burst_duration_mean: CCTE's Neural Acute Assay for Mean Burst Duration, Shafer Lab (AID 2284014);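 also: hits are decreases in mean burst duration relative to DMSO controls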
Procedure, shortened: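 Read-out is the per-well percent change in mean burst duration (first to last spike within a single-electrode burst) between 40-min recordings before and after compound. Cultures were primary rat cortical neurons on MEAs, dosed at 0.03-40 uM on DIV 13 or 15.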

[6] = CCTE_Shafer_MEA_acute_per_burst_spike_number_mean: CCTE's Neural Acute Assay for Average Number of Spikes Per Burst, Shafer Lab (AID 2284015);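 also: hits are decreases in mean spikes per burst versus baseline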
Procedure, shortened: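 Read-out: percent change in mean spikes per burst, each well's post-exposure 40-min recording versus its own 40-min baseline. Rat cortical cultures, DIV 13 or 15, compounds 0.03-40 uM; DMSO is negative control, loss-of-signal fitting.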

[7] = CCTE_Shafer_MEA_acute_interburst_interval_mean: CCTE's Neural Acute Assay for Mean Interburst Interval, Shafer Lab (AID 2284016);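 also: percent change of mean interburst interval versus each well's own pre-dose baseline; curves fitted for decrease in interburst interval relative to DMSO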
Procedure, shortened: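 Rat cortical cultures, DIV 13/15; 20 min equilibration, 40 min baseline, compound 0.03-40 uM, 40 min re-recording, 37 C. Spikes detected at 8x rms noise (300-5000 Hz band-pass). Endpoint: % change in interburst interval, fitted in loss direction vs DMSO.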

[8] = CCTE_Shafer_MEA_acute_burst_percentage_mean: CCTE's Neural Acute Assay for Percentage of Spikes in a Burst, Shafer Lab (AID 2284017);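 also: curve fitted for loss of signal so potency reflects decreased burst percentage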
Procedure, shortened: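 Rat cortical cultures, DIV 13/15, 37 C. Spikes detected at 8x rms noise (300-5000 Hz band-pass). Burst spikes/total spikes averaged across electrodes per well; % change post- vs pre-treatment (40 min each), loss-of-signal fit vs DMSO.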

[9] = CCTE_Shafer_MEA_acute_burst_percentage_std: CCTE's Neural Acute Assay for Standard Deviation of Burst Percentage, Shafer Lab (AID 2284018);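 also: fitted in the negative direction so actives lower burst percentage SD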
Procedure, shortened: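 Value is percent change from baseline in the across-electrode SD of spikes-in-bursts percentage, wells with >/= 10 active electrodes. Acute 40-min exposure to 0.03-40 uM on DIV 13 or 15 rat cortical cultures, recorded at 37 C after 40-min baseline.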

[10] = CCTE_Shafer_MEA_acute_per_network_burst_spike_number_mean: CCTE's Neural Acute Assay for Average Number of Spikes in a Network Burst, Shafer Lab (AID 2284019)
Procedure, shortened: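 Read-out is mean spike count per network burst, taken as percent change between a 40-min pre-exposure and a 40-min post-exposure recording per well. Rat primary cortical neurons on MEAs at 37 C, DIV 13 or 15; compounds at 0.03-40 uM.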

Compound: CCC(C)=O
- outcome [1]: inactive
- outcome [2]: inactive

Compound: COc1ccc(COC(C)=O)cc1
- outcome [1]: inactive
- outcome [2]: inactive

Compound: COC(=O)c1ccc(C)cc1C1=NC(C)(C(C)C)C(=O)N1 (stereo unspecified) (tested in a mixture with another compound)
- outcome [1]: inactive
- outcome [2]: inactive

Compound: CCCSc1ccc2nc(NC(=O)OC)[nH]c2c1
- outcome [1]: inactive
- outcome [2]: inactive

Compound: Cc1ccc(S(N)(=O)=O)cc1
- outcome [1]: inactive
- outcome [2]: inactive

Compound: CS(=O)(=O)OCCCCOS(C)(=O)=O
- outcome [1]: inactive
- outcome [2]: inactive

Compound: CCOC(=O)c1ccc(N)cc1
- outcome [1]: inactive
- outcome [2]: inactive

Compound: O=c1[nH]c(=O)c2cn[nH]c2[nH]1
- outcome [1]: inactive
- outcome [2]: inactive

Compound: CC1(C)C2=CCCC(C)(C)[C@]23CC[C@H]1C3
- outcome [1]: inactive
- outcome [2]: inactive

Compound: CCCCCc1ccco1
- outcome [1]: inactive
- outcome [2]: inactive

Compound: Cc1ccc(N)c(S(=O)(=O)O)c1
- outcome [1]: inactive
- outcome [2]: inactive

Compound: O=C(Nc1ccc2c(O)c(N=Nc3ccc(N=Nc4ccc(S(=O)(=O)O)cc4)cc3)c(S(=O)(=O)O)cc2c1)c1ccccc1
- outcome [3]: inactive
- outcome [4]: inactive
- outcome [5]: inactive
- outcome [6]: inactive
- AC50 [7]: 15 µM (active)
- AC50 [8]: 15 µM (active)
- outcome [9]: inactive
- outcome [10]: inactive

Compound: CCCCC1(COC(=O)CCC(=O)O)C(=O)N(c2ccccc2)N(c2ccccc2)C1=O
- outcome [1]: inactive
- outcome [2]: inactive

Compound: O=C1c2ccccc2C(=O)c2c(O)ccc(O)c21
- outcome [1]: inactive
- outcome [2]: inactive

Compound: CCCC(=O)OCCc1ccccc1
- outcome [1]: inactive
- outcome [2]: inactive

Compound: c1ccc(CCc2ccccc2)cc1
- outcome [1]: inactive
- outcome [2]: inactive

Compound: COc1ccc(CCN2CCC(Nc3nc4ccccc4n3Cc3ccc(F)cc3)CC2)cc1
- AC50 [1]: 76.2 µM (active)
- outcome [2]: inactive

Compound: OCC#CCO
- outcome [1]: inactive
- outcome [2]: inactive

Compound: C=CC(=O)OCCCC
- outcome [1]: inactive
- outcome [2]: inactive

Compound: C[C@@H]1CCN(C(=O)[C@H](CCCN=C(N)N)NS(=O)(=O)c2cccc3c2NC[C@H](C)C3)[C@@H](C(=O)O)C1
- outcome [1]: inactive
- outcome [2]: inactive

Compound: CN(c1nccc(=O)[nH]1)C1CCN(c2nc3ccccc3n2Cc2ccc(F)cc2)CC1
- outcome [1]: inactive
- outcome [2]: inactive

Compound: CC(C)c1ccccc1O
- outcome [1]: inactive
- outcome [2]: inactive

Compound: CCCN(CCC)S(=O)(=O)c1ccc(C(=O)O)cc1
- outcome [1]: inactive
- outcome [2]: inactive

Compound: COCCOCCOCCO
- outcome [1]: inactive
- outcome [2]: inactive

Compound: Brc1ccc(Br)c(Br)c1
- outcome [1]: inactive
- outcome [2]: inactive

Compound: O=C(O)CCCCCCCCC(=O)O
- outcome [1]: inactive
- outcome [2]: inactive

Compound: CN(C)CCOC(C)(c1ccccc1)c1ccccn1 (stereo unspecified)
- outcome [1]: inactive
- outcome [2]: inactive

Compound: Cc1[nH]c(=O)c(C#N)cc1-c1ccncc1
- outcome [1]: inactive
- outcome [2]: inactive

Compound: C=C(C)[C@@H]1CC=C(C)C(=O)C1
- outcome [1]: inactive
- outcome [2]: inactive

Compound: [O-]n1ccccc1=S.[O-]n1ccccc1=S.[Zn+2]
- outcome [1]: inactive
- outcome [2]: inactive
